Laboratory results taken from PubChem BioAssay AID1159580 (chemical genetic matrix, 2015).
The whole screen tested about 5,500 compounds, of which about 2,000 (36%) were called active. Roughly 18% stayed inconclusive and do not appear here. No stated cut-off is given here; in the data, active means normalized growth mostly below about 0.91 (no sharp cut-off); inconclusive means no clear call, values can overlap the other calls; inactive means mostly above about 0.92. This is one part of the list.

Experiment: chemical genetic growth profiling, strain panel (AID 1159580);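 further: tested at 20 µM; growth read once vehicle control cultures reached saturation at 30 °C; 1 = growth at the plate median or of vehicle wells; lower values mean less growth of the strain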
Conditions: growth OD

Measured: normalized growth

CC(=O)OCC[C@H](C)CCC=C(C)C
inactive: S. cerevisiae deletion strains, locus YJR043C, strain POL32, hits give low values 1.01 | S. cerevisiae deletion strains, locus YJR066W, strain TOR1, hits give low values 0.979 | S. cerevisiae deletion strains, locus YKL009W, strain mrt4, hits give low values 1.01 | S. cerevisiae deletion strains, locus YKL068W, hits give low values 1.03 | S. cerevisiae deletion strains, locus YKL085W, strain MDH1 (second series), hits give low values 1.01 | S. cerevisiae deletion strains, locus YKL085W, strain MDH1, hits give low values 1.01 | S. cerevisiae deletion strains, locus YKL160W, strain elf1, hits give low values 0.978 | S. cerevisiae deletion strains, locus YKL190W, strain CNB1, hits give low values 1.01 | S. cerevisiae deletion strains, locus YKR001C, strain vps1, hits give low values 1.03 | S. cerevisiae deletion strains, locus YKR026C, strain gcn3, hits give low values 0.994 | S. cerevisiae deletion strains, locus YKR091W, strain srl3, hits give low values 0.986 | S. cerevisiae deletion strains, locus YLL001W, strain dnm1, hits give low values 1.03 | S. cerevisiae deletion strains, locus YLL026W, hits give low values 1.03 | S. cerevisiae deletion strains, locus YLL041C, strain sdh2, hits give low values 1.02 | S. cerevisiae deletion strains, locus YLR027C, strain aat2, hits give low values 1.02 | S. cerevisiae deletion strains, locus YLR039C, strain RIC1, hits give low values 1.08 | S. cerevisiae deletion strains, locus YLR058C, strain SHM2, hits give low values 1.02 | S. cerevisiae deletion strains, locus YLR102C, strain apc9, hits give low values 1.02 | S. cerevisiae deletion strains, locus YLR113W, strain HOG1, hits give low values 1.05 | S. cerevisiae deletion strains, locus YLR221C, strain rsa3, hits give low values 1.04 | S. cerevisiae deletion strains, locus YLR258W, strain gsy2, hits give low values 1.03 | S. cerevisiae deletion strains, locus YLR262C, strain YPT6 (second series), hits give low values 0.991 | S. cerevisiae deletion strains, locus YLR262C, strain YPT6, hits give low values 1.09 | S. cerevisiae deletion strains, locus YLR268W, strain sec22, hits give low values 1.03 | S. cerevisiae deletion strains, locus YLR320W, strain mms22, hits give low values 1 | S. cerevisiae deletion strains, locus YLR330W, strain CHS5, hits give low values 1 | S. cerevisiae deletion strains, locus YLR342W, strain FKS1 (second series), hits give low values 1.01 | S. cerevisiae deletion strains, locus YLR342W, strain FKS1, hits give low values 0.975 | S. cerevisiae deletion strains, locus YLR357W, strain rsc2, hits give low values 0.981 | S. cerevisiae deletion strains, locus YLR370C, strain arc18, hits give low values 0.996 | S. cerevisiae deletion strains, locus YLR371W, strain rom2, hits give low values 1.02 | S. cerevisiae deletion strains, locus YLR384C, strain iki3, hits give low values 0.971 | S. cerevisiae deletion strains, locus YLR418C, strain cdc73, hits give low values 1.02 | S. cerevisiae deletion strains, locus YML016C, strain PPZ1, hits give low values 1.02 | S. cerevisiae deletion strains, locus YML032C, strain rad52, hits give low values 1.03 | S. cerevisiae deletion strains, locus YML120C, strain ndi1, hits give low values 0.988 | S. cerevisiae deletion strains, locus YML124C, strain tub3, hits give low values 1.02 | S. cerevisiae deletion strains, locus YMR058W, strain fet3, hits give low values 0.989 | S. cerevisiae deletion strains, locus YMR078C, strain ctf18, hits give low values 1.04 | S. cerevisiae deletion strains, locus YMR125W, strain sto1, hits give low values 0.985 | S. cerevisiae deletion strains, locus YMR129W, hits give low values 0.985 | S. cerevisiae deletion strains, locus YMR205C, strain PFK2, hits give low values 1.01 | S. cerevisiae deletion strains, locus YMR223W, strain ubp8, hits give low values 1.04 | S. cerevisiae deletion strains, locus YMR231W, strain pep5, hits give low values 0.983 | S. cerevisiae deletion strains, locus YMR307W, strain GAS1, hits give low values 1.05 | S. cerevisiae deletion strains, locus YNL067W, strain RPL9B, hits give low values 1.02 | S. cerevisiae deletion strains, locus YNL071W, strain lat1, hits give low values 0.989 | S. cerevisiae deletion strains, locus YNL153C, strain GIM3, hits give low values 1.01 | S. cerevisiae deletion strains, locus YNL183C, strain NPR1, hits give low values 0.991 | S. cerevisiae deletion strains, locus YNL209W, strain ssb2, hits give low values 0.979 | S. cerevisiae deletion strains, locus YNL233W, strain BNI4, hits give low values 1.01 | S. cerevisiae deletion strains, locus YNL248C, strain rpa49, hits give low values 0.984 | S. cerevisiae deletion strains, locus YNL250W, strain rad50, hits give low values 1.03 | S. cerevisiae deletion strains, locus YNL271C, strain bni1, hits give low values 1.02 | S. cerevisiae deletion strains, locus YNL298W, strain CLA4, hits give low values 1.05 | S. cerevisiae deletion strains, locus YNL307C, strain MCK1, hits give low values 1.04 | S. cerevisiae deletion strains, locus YNL322C, strain KRE1 (second series), hits give low values 0.974 | S. cerevisiae deletion strains, locus YNL322C, strain KRE1, hits give low values 1.01 | S. cerevisiae deletion strains, locus YNR049C, strain mso1, hits give low values 0.996 | S. cerevisiae deletion strains, locus YNR052C, strain pop2, hits give low values 1.01 | S. cerevisiae deletion strains, locus YOL012C, strain htz1 1.25 | S. cerevisiae deletion strains, locus YOL147C, strain pex11, hits give low values 1.03 | S. cerevisiae deletion strains, locus YOR001W, strain rrp6, hits give low values 1.02 | S. cerevisiae deletion strains, locus YOR061W, strain CKA2, hits give low values 1.01 | S. cerevisiae deletion strains, locus YOR069W, strain VPS5, hits give low values 1 | S. cerevisiae deletion strains, locus YOR070C, strain gyp1, hits give low values 0.994 | S. cerevisiae deletion strains, locus YOR080W, strain dia2, hits give low values 0.968 | S. cerevisiae deletion strains, locus YOR083W, strain WHI5, hits give low values 0.972 | S. cerevisiae deletion strains, locus YOR106W, strain vam3, hits give low values 0.971 | S. cerevisiae deletion strains, locus YOR136W, strain idh2, hits give low values 1.02 | S. cerevisiae deletion strains, locus YOR144C, strain elg1, hits give low values 1.03 | S. cerevisiae deletion strains, locus YOR184W, strain ser1, hits give low values 1.02 | S. cerevisiae deletion strains, locus YOR231W, strain MKK1, hits give low values 1.06 | S. cerevisiae deletion strains, locus YOR265W, strain rbl2, hits give low values 0.995 | S. cerevisiae deletion strains, locus YOR270C, strain vph1, hits give low values 1.03 | S. cerevisiae deletion strains, locus YOR290C, strain snf2, hits give low values 0.997 | S. cerevisiae deletion strains, locus YOR316C, strain cot1, hits give low values 1.02 | S. cerevisiae deletion strains, locus YPL051W, strain arl3, hits give low values 0.99 | S. cerevisiae deletion strains, locus YPL078C, strain atp4, hits give low values 0.967 | S. cerevisiae deletion strains, locus YPL106C, strain sse1, hits give low values 0.949 | S. cerevisiae deletion strains, locus YPL240C, strain hsp82, hits give low values 0.99 | S. cerevisiae deletion strains, locus YPL256C, strain CLN2, hits give low values 0.997 | S. cerevisiae deletion strains, locus YPR119W, strain clb2, hits give low values 1.02 | S. cerevisiae deletion strains, locus YPR141C, strain kar3, hits give low values 1.03 | S. cerevisiae deletion strains, locus YPR163C, strain tif3, hits give low values 1.02 | S. cerevisiae deletion strains, locus YPR167C, strain met16, hits give low values 1.02 | S. cerevisiae deletion strains, strain wtn01, hits give low values 1.02 | S. cerevisiae strains, strain wild type, hits give low values 1
